# Source: the supplement of paper PMC3334620
# Whole data set: some 33,000 sequences, median “E-score (-0.5 to 0.5)” near -0.017, cut for the highest 2% near 0.3. This excerpt belongs to a sample that is enriched for the highest values.
# Molecular target: T1, Sut1 (UniProt P53032)
# T1 sequence: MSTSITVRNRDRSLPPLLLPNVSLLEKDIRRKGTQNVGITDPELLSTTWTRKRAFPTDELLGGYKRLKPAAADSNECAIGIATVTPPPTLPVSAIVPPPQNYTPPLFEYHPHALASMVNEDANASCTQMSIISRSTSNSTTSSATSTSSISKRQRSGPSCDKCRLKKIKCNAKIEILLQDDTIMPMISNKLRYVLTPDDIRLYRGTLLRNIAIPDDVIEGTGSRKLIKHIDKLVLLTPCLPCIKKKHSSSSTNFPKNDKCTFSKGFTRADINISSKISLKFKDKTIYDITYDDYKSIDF
# Experiment: PBM E-score (8-mer binding enrichment) (E-score (-0.5 to 0.5)); higher = stronger / more preferred TF binding
# Settings: protein concentration: 200 nM; construct: GST-full length
# Protocol: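 Universal 'all 10-mer' protein binding microarrays (Agilent AMADID 015681) probed with GST-tagged S. cerevisiae TFs (full-length or DBD) made by in vitro transcription/translation (PURExpress), about 100-200 nM. Bound TF was detected with fluorescent anti-GST. Each ungapped 8-mer (which stands for itself and its reverse complement) is scored by the PBM enrichment score (E-score), a modified Wilcoxon-Mann-Whitney statistic from -0.5 to +0.5, computed with the Universal PBM Analysis Suite. Scale: above 0.35 generally sequence-specific binding.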
row,Sequence,PBM E-score
1,GACGCAGC,-0.199
2,TATACGAA,0.194
3,ATCGGACC,0.353
4,CTCTTAAA,0.302
5,CCTGATTC,-0.00501
6,AATTTAAC,0.255
7,AGCCCGTG,-0.224
8,CTTTTCTC,0.107
9,TAGCCCCA,-0.121
10,AGCCCATC,-0.23
11,AATATATA,0.325
12,AGCGTAGC,-0.0963
13,CACAACCA,0.0851
14,ATACTATC,0.202
15,GAATTGTA,0.128
16,ACGGAAAT,0.344
17,CGGAGAAC,0.33
18,GGCGAGCC,-0.157
19,CTATATAA,0.158
20,GGCTCCCC,-0.226
21,CCCCATAA,-0.104
22,CGGGTTGA,-0.223

row,Sequence,PBM E-score
1,CCGGGTAA,0.136
2,AGATCGTC,-0.0781
3,ATTAATTC,0.298
4,GTCAAGAA,0.108
5,CCCGGAGG,0.0148
6,ACATTTAC,0.168
7,CATACGGA,0.303
8,GACGCCGC,-0.221
9,CGAAAACC,0.0693
10,AAGATAAA,0.199
11,GGACCGTA,-0.172
12,CAATGATA,0.144
13,GTAAAATA,0.145
14,ACATTATC,0.102
15,CGGTCGGA,0.211
16,AGCCGGTC,-0.166
17,CCCTACCG,-0.233
18,AAATGTAA,0.206
19,CTCCGAAA,0.46
20,AGCGGACT,0.406
21,TACTCCAA,-0.0372
22,CCAGAAAC,-0.0561

row,Sequence,PBM E-score
1,AAACGGAT,0.209
2,GATACAAA,0.112
3,ACGGAGGC,-0.0143
4,CTATAAAA,0.183
5,ATTCCCTA,0.11
6,AGCGGACG,-0.118
7,TGTCGGAA,0.218
8,AATCGTTG,0.0316
9,CATGTCCG,0.382
10,TACTTATA,0.151
11,AACTTTAG,0.189
12,GGTTAATA,0.163
13,ATGCATAC,-0.0233
14,ACATCTAT,0.17
15,AAAACTCC,0.356
16,GTGCTACA,-0.0297
17,GGGAGTAA,0.0687
18,AGATTCAT,0.0265
19,AGTGATTA,0.0842
20,CAGATACC,-0.149
21,ACCGGGAA,0.145
22,CGTCCGAG,0.149

row,Sequence,PBM E-score
1,CAAACGGA,0.302
2,TATATTGA,0.332
3,AGTGTAGC,-0.123
4,ACTTCAAG,0.0849
5,CTATTGGC,-0.227
6,CCGGGAGC,-0.0765
7,GTAAGAAC,0.215
8,GGAGTTCA,0.339
9,TTCGCAAA,0.303
10,TGGAATAA,0.122
11,ATCCGCAA,-0.0823
12,AAAACGGA,0.244
13,CGTAAGAC,-0.071
14,AAAGTTCA,-0.00163
15,AGATATAG,0.18
16,GGTCGGAC,0.259
17,CACTCTGA,-0.165
18,GATTTGAA,0.142
19,TAATTATA,0.349
20,CAACGGAG,0.399
